High-throughput results deposited in PubChem BioAssay by several laboratories.
A selection: hits, their analogues and other compounds. The true share with any hit is near 5.4%.
Calb FLC = affects C. albicans growth with fluconazole. C. albicans CaCi-2 (fluconazole-resistant clinical isolate) + fluconazole, Alamar Blue growth, 48 h. growth inhibition, % (no concentration beside the values). hit rate 0.57% among 300,000. AID 1979;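 active means growth inhibition above about 58% in most replicates, limit read from the data, passing the limit was not always enough; inconclusive means exactly half the replicates above a set limit; inactive means most replicates below a set limit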;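 further: all wells also contain fluconazole at 8 µg/ml as a sub-toxic cotreatment; 0% = median of DMSO wells and 100% = median of geldanamycin control wells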
ALR inh = inhibitors of human sulfhydryl oxidase ALR; inhibition, % (no concentration beside the values); hit rate 3.8% among 290,000; purified ALR, DTT oxidation, H2O2 HRP-luminol luminescence; AID 485317; P55789;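 active means mean replicate inhibition above about 79%, with every replicate also reaching it, limit read from the data; inconclusive means only one of the two criteria met; inactive means mean below limit and not every replicate reaching it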
PP1 inh = PP1-alpha (human) inhibition in PP5 counter-screen | inhibition, % at 6.7 µM | purified PP1alpha, OMFP fluorescence | AID 2235 | hit rate 0.9% among 320,000 | P62136;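 active means inhibition above the mean inhibition of all tested compounds plus 3 SD, computed separately for each screening campaign, cut at about 15% in these data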
CSC inhib = cancer stem cell inhibition | cancer stem cell-like cells viability, luminescence | inhibition, % at 7.5 µM | hit rate 1.1% among 300,000 | AID 2717; in the data active means inhibition above about 75%; inconclusive means no clear call, values can overlap the other calls; tested in HMLE shEcad cells
PP5 inh = PP5 (human) phosphatase inhibition; purified PP5c, OMFP substrate fluorescence; hit rate 0.18% among 320,000; inhibition, % at 6.7 µM; P53041; AID 1987;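 active means inhibition above the campaign's mean inhibition across all tested compounds plus 3 SD, cut at about 9.5% in these data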;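 further: 0% = DMSO only and 100% = 100 µM cantharidin control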
Target sequence (P53041 whole entry, looked up): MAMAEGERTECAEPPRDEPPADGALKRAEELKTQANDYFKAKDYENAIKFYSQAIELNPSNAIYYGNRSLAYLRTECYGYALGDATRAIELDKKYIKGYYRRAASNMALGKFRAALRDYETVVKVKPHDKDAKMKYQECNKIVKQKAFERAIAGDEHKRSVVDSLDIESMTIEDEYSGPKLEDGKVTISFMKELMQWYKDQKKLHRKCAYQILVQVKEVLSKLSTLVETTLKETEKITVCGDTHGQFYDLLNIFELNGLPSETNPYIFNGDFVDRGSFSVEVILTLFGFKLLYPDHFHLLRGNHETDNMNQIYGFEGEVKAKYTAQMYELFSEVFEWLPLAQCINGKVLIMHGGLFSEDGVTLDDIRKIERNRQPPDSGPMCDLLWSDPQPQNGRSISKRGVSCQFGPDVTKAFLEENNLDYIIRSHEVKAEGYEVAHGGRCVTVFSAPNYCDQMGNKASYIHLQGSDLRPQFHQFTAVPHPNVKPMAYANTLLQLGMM
PP1 confirm = confirmation of human PP1 phosphatase inhibitors; purified PP1alpha, OMFP substrate fluorescence; hit rate 52% among 1,900; shares compounds with PP1 inh; inhibition, % at 6.7 µM;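 active means mean PP1 inhibition above a set limit taken from the earlier primary screen, cut at about 15% in these data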
PP5 inh counter = PP5 phosphatase inhibition, counter-screen for PP1 inhibitors. shares compounds with PP1 inh. hit rate 4% among 1,900. inhibition, % at 6.7 µM. purified PP5c, OMFP fluorescence;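 active means mean PP5 inhibition over triplicate wells above about 9.5% taken from the earlier PP1 screen, limit read from the data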
Active calls of the source: *; u = inconclusive; x = not tested or not shown.

SMILES	Calb FLC	ALR inh	PP1 inh	CSC inhib	PP5 inh	PP1 confirm	PP5 inh counter
CN(C)C(=N)c1n[nH]nc1SCc1ccc(Cl)c(Cl)c1	-3	-16	25*	-6	-1	-3	-6
O=C(CN1C(=O)C(=O)N(C2CCCC2)C1=O)Nc1ccc(Cl)cc1C(F)(F)F	x	0	-2	-4	-3	x	x
C/C(=N\NC(=O)c1nnn(-c2nonc2N)c1CN(C)c1ccccc1)c1ccccn1	x	1	19*	105*	3	30*	2
Cc1cc(C(C)(C)CC(C)(C)C)ccc1OCCOCC[N+](C)(C)Cc1ccccc1	x	-4	30*	118*	5	7	3
O=C(N/N=C/c1ccccn1)c1cc(-c2cccc3ccccc23)n[nH]1	-10	-2	19*	26	1	27*	3
Cc1cccc(N2C(=O)C(O)=C(C(=O)c3cccs3)C2c2ccc(C(C)C)cc2)n1 (stereo not drawn)	56	98*	23*	-1	-1	19*	-3
COc1ccc(C(=O)NCC(O)CN2CCOCC2)cc1[N+](=O)[O-] (stereo not drawn)	3	-14	-3	-9	2	x	x
COc1ccc(/C=C/c2ccc3c(Br)ccc(O)c3n2)cc1	0	-21	22*	89*	1	19*	-6
O=C(O)c1ccc(N2CCCCC2)cc1	-2	-4	0	-7	1	x	x
CCCCC(=O)NC(c1cccs1)c1cc(Cl)c2cccnc2c1O (stereo not drawn)	u	-16	20*	120*	-1	24*	-4
O=C(Nc1ccccc1C(=O)O)c1cccc(NC(=O)c2ccccc2Br)c1	0	x	2	-2	-2	x	x
CCC(=O)Nc1ccc(NC(=O)c2cc3ccccc3o2)cc1	0	-1	-1	-1	0	x	x
CN(C)CCCN=Cc1c(-c2ccccc2)[nH]n(-c2nc3ccccc3s2)c1=O	-1	x	26*	-20	3	4	-3
COCc1nnc(NC(=O)c2ccc(S(=O)(=O)N(C)C3CCCCC3)cc2)o1	-3	-1	18*	-10	0	3	-3
O=C(N/N=C/c1ccc(O)c2ncccc12)c1cccc(Br)c1	116*	74	21*	-1	-1	18*	1
O=C(O)CC(C(=O)N(c1ccccc1)c1ccccc1)N1CCOCC1 (stereo not drawn)	-4	-16	-1	0	3	x	x
N#Cc1nc(-c2cccc3ccccc23)oc1NCCN1CCCCC1	-24	14	-1	2	-2	x	x
O=[N+]([O-])c1ccc(N2N=C(c3ccco3)CC2c2ccccc2)cc1 (stereo not drawn)	-5	0	19*	16	-3	2	-4
COc1ccc(C2C(C(C)=O)=C(O)C(=O)N2c2ccc(Br)cc2)cc1 (stereo not drawn)	-47	3	18*	-11	3	17*	-3
CCOC(=O)C1CCN(S(=O)(=O)c2ccc3c(c2)CC(=O)N3C)CC1	-3	0	-3	-3	-2	x	x
O=C(CSc1nc2nc(-c3cccs3)cc(C(F)(F)F)c2c(=O)[nH]1)Nc1ccc(F)c(F)c1	14	12	39*	104*	3	30*	2
CCN1C(=O)/C(=C\c2nc3ccccc3c(=O)n2-c2ccccc2)c2ccccc21	-1	66	1	x	0	x	x
Cc1c(Cl)cccc1NC(=O)CSCC(N)=O	11	-4	0	-11	-2	x	x
CC(=O)Nc1ccc(C(=O)N/N=C(\C)CC(=O)Nc2ccc(OCc3ccccc3)cc2)cc1	-18	5	12	6	3	x	x
Cc1ccc(Oc2nsnc2N2CCOCC2)cc1	11	5	-2	-5	0	x	x
SMILES	Calb FLC	ALR inh	PP1 inh	CSC inhib	PP5 inh	PP1 confirm	PP5 inh counter
Cc1cccc2c1N(CCOc1ccc(C(C)(C)C)cc1)C(=O)C2=O	10	-2	23*	10	5	13	-2
Cc1cc(C(=O)CSc2ccc(F)cc2)cc(C)c1OC(=S)N(C)C	13	2	1	x	4	x	x
CCCCNC(=O)C(c1ccc(OCC(=O)OC)c(C(=O)OC)c1)N(CCOC)C(=O)CCCCCN1C(=O)NC(c2ccc(-c3ccccc3)cc2)C(C(=O)OCc2ccccc2)=C1C (stereo not drawn)	1	x	35*	125*	5	35*	4
O=C(NCCC1=CCCCC1)C(c1ccccc1)c1ccccc1	6	5	0	-2	3	x	x
Cc1ccc(CSCC2Nc3ccc(C(=O)N4CCN(c5cccc(C)c5)C(C)C4)cc3NC2=O)cc1 (stereo not drawn)	6	14	19*	19	1	29*	-6
COc1ccc(/C=C/C(=O)NC(=S)Nc2ccc(S(=O)(=O)N=C(N)N)cc2)cc1OC	-1	6	20*	-6	1	23*	-2
N#Cc1cccc(NC(=O)CNc2cccc(S(=O)(=O)N3CCCC3)c2)c1	-5	1	21*	12	1	-5	-4
Cc1cccc(NC(=O)c2ccc(COc3ccccc3)o2)n1	-4	1	1	22	-1	x	x
O=C(Cc1ccccc1)N/N=C/c1ccccc1OCc1ccc(Cl)cc1	-11	-4	21*	22	3	-1	2
COc1cccc(/C=N/Nc2ncnc3c2ncn3Cc2ccccc2)c1O	-4	-6	20*	-12	3	27*	-1
COc1ccccc1Nc1nc(NCc2ccco2)c2ccccc2n1	10	29	4	24	2	x	x
CN(C)c1ccc(N=Cc2ccco2)cc1	x	94*	18*	x	1	10	3
O=[N+]([O-])c1ccc(CCNc2cccc3ccccc23)c([N+](=O)[O-])c1	20	-7	25*	-10	1	24*	-2
Cc1cc(C(=O)N2CCCC(N3CCN(c4ccc(F)cc4)CC3)C2)c(C)o1 (stereo not drawn)	-6	51	-4	-7	-1	x	x
COc1ccc(/C=C(/NC(=O)c2ccccc2)C(=O)N2CCCCC2)cc1	x	0	0	6	-3	x	x
NC(=O)CC(NC(=O)c1cccc(Br)c1)c1ccc(N2CCC(N3CCCCC3)CC2)c([N+](=O)[O-])c1 (stereo not drawn)	2	5	0	-1	1	x	x
Cc1cc(C(=O)N2CCN(c3ccccc3)CC2)no1	1	49	27*	-2	-1	-1	-3
Cc1cccc(-c2cc3nc(-c4ccccc4)cc(=O)n3[nH]2)c1	20	3	23*	59	0	21*	3
O=C(Nc1ccc(N2CCN(C(=O)c3ccco3)CC2)cc1)c1ccc(Br)cc1	x	0	21*	-1	1	39*	-2
N#CCC(=O)N/N=C/c1cc(Br)ccc1OCc1cccc2ccccc12	5	-1	21*	39	3	-1	1
CC(C)(C)c1ccc(-c2nn(CCC#N)cc2/C=N/O)cc1	-37	-5	32*	0	4	1	2
